Cruzain inh Det = qHTS Assay for Promiscuous and Specific Inhibitors of Cruzain (with detergent) | AID 1478, 2009 | purified cruzain, Z-FR-AMC fluorescence, 0.01% Triton | actives 0.43% (n = 200,000) | Potency, µM, without a hit: max response, negative = inhibition, hits mostly inhibitors;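 also: plate controls were neutral wells for no effect and buffer without enzyme for full effect; nearly all actives have a fitted effect of over 40% in size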
Target sequence (P25779 123-467 limits assumed): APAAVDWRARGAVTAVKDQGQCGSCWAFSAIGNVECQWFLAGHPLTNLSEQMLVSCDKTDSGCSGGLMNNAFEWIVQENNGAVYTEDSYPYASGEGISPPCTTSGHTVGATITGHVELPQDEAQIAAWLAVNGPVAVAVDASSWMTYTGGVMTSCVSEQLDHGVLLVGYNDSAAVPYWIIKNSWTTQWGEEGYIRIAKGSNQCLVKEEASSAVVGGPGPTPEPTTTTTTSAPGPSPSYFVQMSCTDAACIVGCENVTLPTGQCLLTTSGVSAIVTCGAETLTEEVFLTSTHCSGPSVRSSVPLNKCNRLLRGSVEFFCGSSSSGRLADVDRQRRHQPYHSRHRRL
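Compounds were screened in titration against cruzain (1.5 nM) with 0.01% Triton X-100 to counter colloidal aggregation. Activity was the AMC fluorescence increase over 60 s after adding 2 uM Z-FR-AMC at pH 5.5.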
Cruzain noTriton = qHTS Assay for Promiscuous and Specific Inhibitors of Cruzain (without detergent) | Cruzipain (Trypanosoma cruzi), P25779 | Potency, µM, inactives show max response, negative = inhibition, usual class: inhibitors | actives 2.3% (n = 200,000) | purified cruzain, Z-FR-AMC fluorescence, no detergent;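 also: plate controls were enzyme without inhibitor for no effect and buffer without enzyme for full effect; nearly all actives have a fitted effect of over 40% in size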
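Purified cruzain at 1.5 nM, pre-incubated 15 min with compound at room temperature in 100 mM sodium acetate pH 5.5, 5 mM DTT, 0.00005% Triton X-100. Reaction started with 2 uM Z-FR-AMC; AMC fluorescence increase over 60 s gives rate.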
Active calls of the source: *; ? = inconclusive. In the library only some 2.5% were active in any assay of this set; here they are far more common. Calls follow the shape of the dose curve; as a rule, active = well fitted curve in the direction sought with a large enough effect; inconclusive = small, poorly fitted or top-dose-only effect, or another doubt; inactive = no such curve, though single readings can be large; an effect the other way counts as inactive or inconclusive. Potency is read from the fitted curve at half-maximal effect.

SMILES	Cruzain inh Det	Cruzain noTriton
COc1ccc(-c2cc(C(=O)Nc3ccccc3SC)no2)cc1	4%	5µM*
COC(=O)C1=C(C)NC(=S)NC1c1ccc(-c2cccc(Cl)c2)o1 (configuration not stated)	-7%	25µM*
CCOC(=O)/C(C#N)=C/c1c[nH]c2ccccc12	-15%	1%
O=C(CSc1nc2c([nH]c3ccccc32)c(=O)n1-c1ccccc1)N1CCCc2ccccc21	0%	-9%
N#C/C(=C\c1cc([N+](=O)[O-])c(N2CCOCC2)cc1N1CCOCC1)c1nc2ccccc2[nH]1	-8%	?
O=C(CCN1C(=O)/C(=C/c2ccc3c(c2)OCO3)SC1=S)Nc1ccccc1	-5%	7.9µM*
CC(NC(=O)c1cc(-c2ccc(Br)cc2)on1)c1ccccc1 (configuration not stated)	7%	16µM*
CC1(C)[C@@H]2CC[C@]1(CC(=O)O)[C@H](Cl)C2	6%	-6%
CCNc1ccc(C(=O)N/N=C/c2c(C)nn(-c3ccccc3)c2N2CCCC2)cc1[N+](=O)[O-]	-10%	6%
Cc1ccc(NC(=S)N(Cc2cccs2)Cc2cc3cc(C)cc(C)c3[nH]c2=O)cc1	-4%	25µM*
Cc1ccc(Cl)cc1N1CCN(C(=O)CCS(=O)(=O)c2ccc3c(c2)oc(=O)n3C)CC1	-3%	?
COc1ccccc1NS(=O)(=O)c1cc(NC(=O)Nc2ccc(Cl)cc2Cl)ccc1N1CCCCC1	-2%	5µM*
O=C(NCc1ccccc1Cl)c1cc2c(s1)-c1ccccc1SC2	-5%	25µM*
COc1cc(/C=N/Nc2snc(SC)c2C#N)ccc1O	0%	-28%
CC1(C)Cc2c(C#N)c(N3CCN(C(=O)c4ccco4)CC3)nc(Cc3ccccc3)c2CO1	-1%	14%
COc1ccccc1NC(=O)c1cc(S(=O)(=O)N2CCN(c3ccccc3Cl)CC2)ccc1F	1%	10µM*
CCc1ccc(NC(=O)N(Cc2ccc(C)cc2)Cc2cccn2-c2nnc(N3CCCC3=O)s2)cc1	-3%	-10%
Cc1cc(C)c(/C=C/c2onc(C)c2S(=O)(=O)N2CCC(C(=O)N3CCN(c4ccccc4)CC3)CC2)c(C)c1	-4%	-5%
CC(=O)c1ccc(NC(=O)C2CCN(S(=O)(=O)c3ccc4[nH]c5c(c4c3)CCCCC5)CC2)cc1	-2%	-16%
CC[C@@H]1C(c2cccc(C)c2)=NN(c2ccc(Br)cc2)[C@H]1C(=O)N1CCOC1=O	0%	?
Cc1ccsc1CN(C(=O)c1oc2cc(Br)ccc2c1C)C1CCS(=O)(=O)C1 (configuration not stated)	-7%	14%
Oc1ccc2ccccc2c1/C=N/n1cnnc1	-11%	-18%
Cc1ccc(S(=O)(=O)NC(=O)OC23COCN2COC3)cc1	1%	1%
CCN(CC)C(=O)CSc1nnc([C@@H](N)Cc2ccccc2)o1	25µM*	25µM*
O=NN(Cc1ccc(Cl)cc1)[C@@H](C(=O)O)c1ccccc1	3%	-3%
SMILES	Cruzain inh Det	Cruzain noTriton
O=C(COc1ccc(F)cc1)OCc1cc(=O)n2nc(C3CCCCC3)sc2n1	-2%	-3%
CCOC(=O)c1ccccc1NC(=O)c1cc2c(s1)-c1c(C)cccc1OC2	3%	10%
CC(C)C[C@H](N)CSSC[C@@H](N)CC(C)C	-5%	3%
CC[C@H](CN(C)C)C(=O)c1ccco1	4%	4%
O=C(Nc1ccccc1)Nc1nnc(CSCc2ccccc2Cl)s1	-3%	?
Cc1cc(C)c2nc(NNC(=O)c3cc(-c4cccs4)nc4ccccc34)sc2c1	2%	?
COc1ccccc1N1CCN(S(=O)(=O)c2ccc(F)c(C(=O)Nc3ccc(Cl)cc3C(F)(F)F)c2)CC1	0%	?
COc1ccccc1Oc1ccc2c(c1)C(=O)N(c1ccc(O)cc1)C2=O	1%	20µM*
Cc1nn(-c2ccccc2Cl)c(Cl)c1/C=N/Nc1nc2ccccc2s1	-2%	13µM*
O=C(CNC(=O)/C(=C\c1ccc(Br)cc1)NC(=O)c1ccccc1)OCc1ccccc1	10µM*	?
Cc1ccc2c(c1)-c1c(ssc1=S)C(C)(C)N2C(=O)CSC1=NCCS1	-3%	?
Cc1ccc(N2CCN(S(=O)(=O)c3ccc(F)c(C(=O)Nc4ccc(Cl)cc4Cl)c3)CC2C)cc1 (configuration not stated)	1%	-9%
Cc1cc(C)n(/N=C/c2cccc([N+](=O)[O-])c2)c(=O)c1	0%	-13%
CCc1ccc(N=C2NC(=O)CC(C(=O)Nc3ccc(OC)cc3)S2)cc1 (configuration not stated)	-4%	?
COc1ccc(CNc2ncnc3ccc(-c4ccccc4OC)cc23)c(OC)c1	-2%	18%
CC(C)CCNC(=O)c1ccc2c(c1)N(Cc1cccc(Cl)c1)C(=O)c1ccccc1S2	1%	?
C=CCSc1nnc(NC(=O)CSc2ccccn2)s1	1%	-2%
CCN(CC)S(=O)(=O)c1ccc(C(=O)OCC(=O)Nc2sc3c(c2C#N)CCCCC3)cc1	-10%	?
Cc1nnc(N/N=C/c2ccc(O)c([N+](=O)[O-])c2)[nH]c1=O	-4%	-3%
O=C(Nc1ncc(Cc2cccc(Cl)c2)s1)C1CCCO1 (configuration not stated)	-3%	-4%
O=C1CN(C(=O)COC(=O)CNC(=O)c2ccccc2)c2ccccc2N1	?	16µM*
O=C(Cn1cc(SCc2ccc(F)cc2)c2ccccc21)N1CCCCC1	-8%	0%
CCCOc1ccc(/C=N/Nc2ccccc2[N+](=O)[O-])c(OCCC)c1	-2%	?
CC(C)(C)C(=O)Cn1c(=O)n(CCCCCC(=O)NCc2ccc3c(c2)OCO3)c(=O)c2sccc21	-2%	14%
NC(=S)NNC(=O)Nc1ccc(Cl)c(Cl)c1	3.2µM*	2µM*
SMILES	Cruzain inh Det	Cruzain noTriton
Cc1ccc(S(=O)(=O)NC(CC(N)=O)C(=O)O)cc1 (configuration not stated)	4%	1%
COc1cccc(-n2nnnc2SCC(=O)Nc2nc3c(s2)CCCC3)c1	-6%	25µM*
CCc1nnc(NS(=O)(=O)c2ccc(NC(=S)NC(=O)/C=C/c3ccc(C(C)C)cc3)cc2)s1	14µM*	?
COc1ccc(C(=O)Nc2oc(-c3ccccc3)c(-c3ccccc3)c2C#N)cc1OC	-1%	-4%
CCS(=O)(=O)N1Cc2ccccc2CC1C(=O)Nc1nc2ccc(C)cc2s1 (configuration not stated)	-7%	13µM*
CCCC1=Nc2cc(C(=O)NC3CCCCC3)ccc2Sc2ccc(C)cc21	2%	-18%
COCCCN1C(=O)c2ccccc2CC1(C)C(=O)NC1CCCCC1 (configuration not stated)	1%	-1%
CCOC(=O)c1cc(-c2ccc(OC)cc2)n(CCC(=O)NC2CCC(C)CC2)c1C (configuration not stated)	-5%	?
Oc1ccc2ccccc2c1Cc1c(O)ccc2ccccc12	-6%	-5%
Cc1ccc(NC(=O)Cn2ncn3c(cc4ccccc43)c2=O)cc1C	-4%	-29%
N/C(=N\OC(=O)c1ccc2ccccc2c1)c1ccc(Br)cc1	-2%	10µM*
Cc1cc(C=O)c(C)n1-c1sc2c(c1C(=O)O)CCCC2	-3%	-2%
Cc1c(Cl)cccc1NS(=O)(=O)c1ccc(-c2cnc(C3CC3)o2)cc1	-7%	12%
Cc1ccc(NC(=O)COC(=O)CNC(=O)c2ccc(Br)cc2)c(C)c1	14µM*	16µM*
O=c1c(-c2cccs2)nc2cnc(N3CCNCC3)nc2n1C1CC1	-2%	-2%
COC(=O)c1cccc(C23CC4(C2)[C@H](CN(Cc2cccnc2)[C@@H]4c2ccccc2)C3c2ccc(Cl)nc2)c1 (some centres not stated)	0%	-1%
O=[N+]([O-])c1cccc2ccc(/C=C/c3ccc(Cl)cc3)nc12	-5%	10µM*

Source: PubChem
